This passage reports binding signal results from article PMC11006913.

Where a chain is given by its changes, count along the chain named.

What all share (test): PBM; 200 nM protein, PBS
Holding throughout (conditions): dsDNA, one strand shown

The target in test [1] is SHOX (Homo sapiens, UniProt O15266 103-189).
Test [2] has as its target HOXC9 (Homo sapiens, UniProt P31274 178-260, K195R).
For test [3], the target named is HOXB6 (Homo sapiens, UniProt P17509 132-218, K202E).
Test [4] deals with HOXC9 (Homo sapiens, UniProt P31274 178-260).
HOXC9 (Homo sapiens, UniProt P31274 178-260), sequence (P31274 178-260): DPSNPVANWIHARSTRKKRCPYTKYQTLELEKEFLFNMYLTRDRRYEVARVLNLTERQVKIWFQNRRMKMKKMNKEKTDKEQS
In test [5] the target is MSX2 (Homo sapiens, UniProt P35548 130-214, R199I).
MSX2 (Homo sapiens, UniProt P35548 130-214, R199I), sequence (P35548 130-214 R199I): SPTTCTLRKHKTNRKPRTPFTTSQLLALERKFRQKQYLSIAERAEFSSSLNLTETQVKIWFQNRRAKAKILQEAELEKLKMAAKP
In test [6] the target is SHOX (Homo sapiens, UniProt O15266 103-189, R173C).
SHOX (Homo sapiens, UniProt O15266 103-189, R173C), sequence (O15266 103-189 R173C): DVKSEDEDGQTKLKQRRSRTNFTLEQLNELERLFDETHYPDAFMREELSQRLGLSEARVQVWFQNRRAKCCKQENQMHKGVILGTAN
Test [7] concerns the target HOXC9 (Homo sapiens, UniProt P31274 178-260, R193K).
Test [8] deals with MSX2 (Homo sapiens, UniProt P35548 130-214).
MSX2 (Homo sapiens, UniProt P35548 130-214), sequence (P35548 130-214): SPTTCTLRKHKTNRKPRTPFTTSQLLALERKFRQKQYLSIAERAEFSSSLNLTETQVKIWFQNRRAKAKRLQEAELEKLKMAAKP
In test [9] the target is HOXC9 (Homo sapiens, UniProt P31274 178-260, R222W).
HOXC9 (Homo sapiens, UniProt P31274 178-260, R222W), sequence (P31274 178-260 R222W): as the sequence (P31274 178-260) above, with R45W counted along it
Test [10] has as its target MSX2 (Homo sapiens, UniProt P35548 130-214, F161Y).
Test [11] addresses HOXB6 (Homo sapiens, UniProt P17509 132-218).
The target in test [12] is CRX (Homo sapiens, UniProt O43186 26-111).
CRX (Homo sapiens, UniProt O43186 26-111), sequence (O43186 26-111): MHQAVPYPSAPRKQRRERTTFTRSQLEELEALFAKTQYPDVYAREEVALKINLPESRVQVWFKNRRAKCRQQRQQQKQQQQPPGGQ
Test [13] addresses HOXA7 (Homo sapiens, UniProt P31268 116-202).
Test [14] concerns the target CRX (Homo sapiens, UniProt O43186 26-111, E42D).
Test [15] addresses HOXA7 (Homo sapiens, UniProt P31268 116-202, W177C).
In test [16] the target is NKX3-2 (Homo sapiens, UniProt P78367 192-278, P234S).
NKX3-2 (Homo sapiens, UniProt P78367 192-278, P234S), sequence (P78367 192-278 P234S): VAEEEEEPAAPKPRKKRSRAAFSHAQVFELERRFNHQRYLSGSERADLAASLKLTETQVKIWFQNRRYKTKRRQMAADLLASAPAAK
Test [17] concerns the target CRX (Homo sapiens, UniProt O43186 26-111, R41L).
Test [18] addresses NKX3-2 (Homo sapiens, UniProt P78367 192-278).
Test [19] addresses HOXA4 (Homo sapiens, UniProt Q00056 201-287, W262R).
In test [20] the target is HOXA4 (Homo sapiens, UniProt Q00056 201-287, R217L).
HOXA4 (Homo sapiens, UniProt Q00056 201-287, R217L), sequence (Q00056 201-287 R217L): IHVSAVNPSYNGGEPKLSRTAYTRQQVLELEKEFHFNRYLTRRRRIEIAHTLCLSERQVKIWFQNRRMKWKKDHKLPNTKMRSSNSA
The target in test [21] is HOXA4 (Homo sapiens, UniProt Q00056 201-287).
HOXA4 (Homo sapiens, UniProt Q00056 201-287), sequence (Q00056 201-287): as the sequence (Q00056 201-287 R217L) above, with L17R counted along it
For test [22], the target named is HOXA4 (Homo sapiens, UniProt Q00056 201-287, W262F).
HOXA4 (Homo sapiens, UniProt Q00056 201-287, W262F), sequence (Q00056 201-287 W262F): as the sequence (Q00056 201-287 R217L) above, with L17R, W62F counted along it
The target in test [23] is T1, SIX6 (Homo sapiens, UniProt O95475 114-200, L167I).
T1 sequence: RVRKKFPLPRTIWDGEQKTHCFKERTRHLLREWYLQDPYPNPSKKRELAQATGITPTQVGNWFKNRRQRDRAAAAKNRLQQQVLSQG

Test [24] deals with T2, SIX6 (Homo sapiens, UniProt O95475 114-200, L143V).
T2 sequence: T1 sequence with L30V, I54L

Test [25] concerns the target T3, SIX6 (Homo sapiens, UniProt O95475 114-200, H141N).
T3 sequence: T1 sequence with H28N, I54L

Test [26] has as its target T4, SIX6 (Homo sapiens, UniProt O95475 114-200, T165P).
T4 sequence: T1 sequence with T52P, I54L

Test [27] has as its target T5, SIX6 (Homo sapiens, UniProt O95475 114-200, L167M).
T5 sequence: T1 sequence with I54M

The target in test [28] is T6, SIX6 (Homo sapiens, UniProt O95475 114-200, L143M).
T6 sequence: T1 sequence with L30M, I54L

The target in test [29] is T7, SIX6 (Homo sapiens, UniProt O95475 114-200, L143I).
T7 sequence: T1 sequence with L30I, I54L

Test [30] deals with T8, SIX6 (Homo sapiens, UniProt O95475 114-200, T165G).
T8 sequence: T1 sequence with T52G, I54L

The target in test [31] is HOXA2 (Homo sapiens, UniProt O43364 129-215, R185T).
HOXA2 (Homo sapiens, UniProt O43364 129-215, R185T), sequence (O43364 129-215 R185T): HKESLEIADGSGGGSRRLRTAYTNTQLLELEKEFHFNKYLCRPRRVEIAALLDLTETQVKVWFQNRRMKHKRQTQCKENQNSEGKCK
Test [32] has as its target T9, SIX6 (Homo sapiens, UniProt O95475 114-200, T139Q).
T9 sequence: T1 sequence with T26Q, I54L

For test [33], the target named is T10, SIX6 (Homo sapiens, UniProt O95475 114-200, T165A).
T10 sequence: T1 sequence with T52A, I54L

Test [34] addresses HOXA2 (Homo sapiens, UniProt O43364 129-215, R185K).
The target in test [35] is T11, SIX6 (Homo sapiens, UniProt O95475 114-200, L167V).
T11 sequence: T1 sequence with I54V

In test [36] the target is T12, SIX6 (Homo sapiens, UniProt O95475 114-200).
T12 sequence: T1 sequence with I54L

Test [37] has as its target T13, SIX6 (Homo sapiens, UniProt O95475 114-200, T165I).
T13 sequence: T1 sequence with T52I, I54L

Test [38] deals with HOXA2 (Homo sapiens, UniProt O43364 129-215, Y150S).
HOXA2 (Homo sapiens, UniProt O43364 129-215, Y150S), sequence (O43364 129-215 Y150S): as the sequence (O43364 129-215 R185T) above, with Y22S, T57R counted along it
For test [39], the target named is HOXA2 (Homo sapiens, UniProt O43364 129-215).
HOXA2 (Homo sapiens, UniProt O43364 129-215), sequence (O43364 129-215): as the sequence (O43364 129-215 R185T) above, with T57R counted along it
Test [40] has as its target HOXB9 (Homo sapiens, UniProt P17482 171-250, T197M).
Test [41] concerns the target HOXB9 (Homo sapiens, UniProt P17482 171-250).
The target in test [42] is HOXB9 (Homo sapiens, UniProt P17482 171-250, R186Q).
HOXB9 (Homo sapiens, UniProt P17482 171-250, R186Q), sequence (P17482 171-250 R186Q): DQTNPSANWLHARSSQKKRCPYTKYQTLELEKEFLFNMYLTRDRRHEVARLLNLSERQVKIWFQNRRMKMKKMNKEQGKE

SHOX (Homo sapiens, UniProt O15266 103-189), sequence (O15266 103-189): as the sequence (O15266 103-189 R173C) above, with C71R counted along it
HOXA4 (Homo sapiens, UniProt Q00056 201-287, W262R), sequence (Q00056 201-287 W262R): as the sequence (Q00056 201-287 R217L) above, with L17R, W62R counted along it
MSX2 (Homo sapiens, UniProt P35548 130-214, F161Y), sequence (P35548 130-214 F161Y): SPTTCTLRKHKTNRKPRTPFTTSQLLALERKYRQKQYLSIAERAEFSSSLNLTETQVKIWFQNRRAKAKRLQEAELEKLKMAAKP
NKX3-2 (Homo sapiens, UniProt P78367 192-278), sequence (P78367 192-278): as the sequence (P78367 192-278 P234S) above, with S43P counted along it
HOXA7 (Homo sapiens, UniProt P31268 116-202), sequence (P31268 116-202): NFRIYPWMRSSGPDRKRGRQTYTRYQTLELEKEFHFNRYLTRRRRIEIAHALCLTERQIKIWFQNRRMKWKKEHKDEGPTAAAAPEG
CRX (Homo sapiens, UniProt O43186 26-111, R41L), sequence (O43186 26-111 R41L): as the sequence (O43186 26-111) above, with R16L counted along it
CRX (Homo sapiens, UniProt O43186 26-111, E42D), sequence (O43186 26-111 E42D): as the sequence (O43186 26-111) above, with E17D counted along it
HOXB9 (Homo sapiens, UniProt P17482 171-250), sequence (P17482 171-250): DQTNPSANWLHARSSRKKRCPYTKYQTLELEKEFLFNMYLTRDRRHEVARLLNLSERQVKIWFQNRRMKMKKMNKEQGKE
HOXA2 (Homo sapiens, UniProt O43364 129-215, R185K), sequence (O43364 129-215 R185K): as the sequence (O43364 129-215 R185T) above, with T57K counted along it
HOXB6 (Homo sapiens, UniProt P17509 132-218, K202E), sequence (P17509 132-218 K202E): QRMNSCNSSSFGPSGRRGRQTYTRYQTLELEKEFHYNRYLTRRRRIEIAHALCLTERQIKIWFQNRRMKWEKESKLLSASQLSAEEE
HOXA7 (Homo sapiens, UniProt P31268 116-202, W177C), sequence (P31268 116-202 W177C): as the sequence (P31268 116-202) above, with W62C counted along it
HOXC9 (Homo sapiens, UniProt P31274 178-260, K195R), sequence (P31274 178-260 K195R): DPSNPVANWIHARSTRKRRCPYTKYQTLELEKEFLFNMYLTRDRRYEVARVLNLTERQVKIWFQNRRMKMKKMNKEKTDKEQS
HOXB6 (Homo sapiens, UniProt P17509 132-218), sequence (P17509 132-218): as the sequence (P17509 132-218 K202E) above, with E71K counted along it
HOXC9 (Homo sapiens, UniProt P31274 178-260, R193K), sequence (P31274 178-260 R193K): as the sequence (P31274 178-260) above, with R16K counted along it
HOXB9 (Homo sapiens, UniProt P17482 171-250, T197M), sequence (P17482 171-250 T197M): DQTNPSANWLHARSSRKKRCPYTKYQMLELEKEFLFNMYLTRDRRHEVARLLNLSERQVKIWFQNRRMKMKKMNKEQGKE

Take CCAGGGAC: the binding signal with SHOX [1] was 7.08 upbm affinity estimate (log intensity, higher = more binding, comparable within an allelic series); with HOXC9 [2] it was 9.47 upbm affinity estimate (log intensity, higher = more binding, comparable within an allelic series); in the test with HOXB6 [3], 8.97 upbm affinity estimate (log intensity, higher = more binding, comparable within an allelic series); with HOXC9 [4], 9.52 upbm affinity estimate (log intensity, higher = more binding, comparable within an allelic series); in the test with MSX2 [5] it was 9.5 upbm affinity estimate (log intensity, higher = more binding, comparable within an allelic series); with SHOX [6] it was 7.17 upbm affinity estimate (log intensity, higher = more binding, comparable within an allelic series). Moreover, the binding signal was 9.51 upbm affinity estimate (log intensity, higher = more binding, comparable within an allelic series) in the test with HOXC9 [7]; 9.58 upbm affinity estimate (log intensity, higher = more binding, comparable within an allelic series) in the test with MSX2 [8]; 9.62 upbm affinity estimate (log intensity, higher = more binding, comparable within an allelic series) in the test with HOXC9 [9]; 9.57 upbm affinity estimate (log intensity, higher = more binding, comparable within an allelic series) in the test with MSX2 [10]; 8.99 upbm affinity estimate (log intensity, higher = more binding, comparable within an allelic series) with HOXB6 [11].
On to CTTATAGA, for which, in the test with SHOX [1], the binding signal is 8.03 upbm affinity estimate (log intensity, higher = more binding, comparable within an allelic series).
Take GCCTCGCC: the binding signal was 7.06 upbm affinity estimate (log intensity, higher = more binding, comparable within an allelic series) with SHOX [1]; 8.26 upbm affinity estimate (log intensity, higher = more binding, comparable within an allelic series) with CRX [12]; 8.38 upbm affinity estimate (log intensity, higher = more binding, comparable within an allelic series) in the test with HOXA7 [13]; 8.29 upbm affinity estimate (log intensity, higher = more binding, comparable within an allelic series) with CRX [14]; 9.34 upbm affinity estimate (log intensity, higher = more binding, comparable within an allelic series) in the test with MSX2 [5]; 7.02 upbm affinity estimate (log intensity, higher = more binding, comparable within an allelic series) in the test with SHOX [6]. Also, the binding signal with MSX2 [8] is 9.36 upbm affinity estimate (log intensity, higher = more binding, comparable within an allelic series); with MSX2 [10], 9.46 upbm affinity estimate (log intensity, higher = more binding, comparable within an allelic series); with HOXA7 [15] it was 8.26 upbm affinity estimate (log intensity, higher = more binding, comparable within an allelic series); with NKX3-2 [16] it was 10.6 upbm affinity estimate (log intensity, higher = more binding, comparable within an allelic series); with CRX [17], 8.24 upbm affinity estimate (log intensity, higher = more binding, comparable within an allelic series); in the test with NKX3-2 [18] it was 10.4 upbm affinity estimate (log intensity, higher = more binding, comparable within an allelic series).
CGAGCGCC: the binding signal with SHOX [1] was 7.01 upbm affinity estimate (log intensity, higher = more binding, comparable within an allelic series); with HOXA4 [19], 9.78 upbm affinity estimate (log intensity, higher = more binding, comparable within an allelic series); in the test with HOXA4 [20], 9.82 upbm affinity estimate (log intensity, higher = more binding, comparable within an allelic series); with SHOX [6], 7.09 upbm affinity estimate (log intensity, higher = more binding, comparable within an allelic series); with HOXA4 [21], 9.8 upbm affinity estimate (log intensity, higher = more binding, comparable within an allelic series); with HOXA4 [22] it was 9.91 upbm affinity estimate (log intensity, higher = more binding, comparable within an allelic series).
Consider GGAGCGGA, for which the binding signal is 7.25 upbm affinity estimate (log intensity, higher = more binding, comparable within an allelic series) with SHOX [1]; 9.19 upbm affinity estimate (log intensity, higher = more binding, comparable within an allelic series) with SIX6 [23]; 8.94 upbm affinity estimate (log intensity, higher = more binding, comparable within an allelic series) with SIX6 [24]; 9.15 upbm affinity estimate (log intensity, higher = more binding, comparable within an allelic series) with SIX6 [25]; 8.85 upbm affinity estimate (log intensity, higher = more binding, comparable within an allelic series) in the test with SIX6 [26]; 9.13 upbm affinity estimate (log intensity, higher = more binding, comparable within an allelic series) in the test with SIX6 [27]. Besides, the binding signal in the test with SIX6 [28] is 9.14 upbm affinity estimate (log intensity, higher = more binding, comparable within an allelic series); in the test with SIX6 [29] it was 9.05 upbm affinity estimate (log intensity, higher = more binding, comparable within an allelic series); in the test with SIX6 [30], 9.13 upbm affinity estimate (log intensity, higher = more binding, comparable within an allelic series); with HOXA2 [31], 7.31 upbm affinity estimate (log intensity, higher = more binding, comparable within an allelic series); with SIX6 [32], 9.15 upbm affinity estimate (log intensity, higher = more binding, comparable within an allelic series); with MSX2 [5], 9.51 upbm affinity estimate (log intensity, higher = more binding, comparable within an allelic series). In addition, the binding signal was 9.08 upbm affinity estimate (log intensity, higher = more binding, comparable within an allelic series) with SIX6 [33]; 7.2 upbm affinity estimate (log intensity, higher = more binding, comparable within an allelic series) in the test with SHOX [6]; 10.3 upbm affinity estimate (log intensity, higher = more binding, comparable within an allelic series) in the test with HOXA2 [34]; 9.6 upbm affinity estimate (log intensity, higher = more binding, comparable within an allelic series) with MSX2 [8]; 9.14 upbm affinity estimate (log intensity, higher = more binding, comparable within an allelic series) in the test with SIX6 [35]; 9.16 upbm affinity estimate (log intensity, higher = more binding, comparable within an allelic series) in the test with SIX6 [36]. The binding signal with SIX6 [37] was 9.13 upbm affinity estimate (log intensity, higher = more binding, comparable within an allelic series); in the test with MSX2 [10] it was 9.62 upbm affinity estimate (log intensity, higher = more binding, comparable within an allelic series); with HOXA2 [38], 10.5 upbm affinity estimate (log intensity, higher = more binding, comparable within an allelic series); in the test with HOXA2 [39], 7.46 upbm affinity estimate (log intensity, higher = more binding, comparable within an allelic series).
Turning to AGATATTG, the binding signal with SHOX [1] is 8.52 upbm affinity estimate (log intensity, higher = more binding, comparable within an allelic series).
Regarding CCCCGGGA, the binding signal was 7.25 upbm affinity estimate (log intensity, higher = more binding, comparable within an allelic series) with SHOX [1]; 9.71 upbm affinity estimate (log intensity, higher = more binding, comparable within an allelic series) with HOXA4 [19]; 9.86 upbm affinity estimate (log intensity, higher = more binding, comparable within an allelic series) with HOXA4 [20]; 7.27 upbm affinity estimate (log intensity, higher = more binding, comparable within an allelic series) with SHOX [6]; 9.8 upbm affinity estimate (log intensity, higher = more binding, comparable within an allelic series) in the test with HOXA4 [21]; 9.99 upbm affinity estimate (log intensity, higher = more binding, comparable within an allelic series) with HOXA4 [22].
For the sequence CCCATTTA, in the test with SHOX [1], the binding signal is 8.95 upbm affinity estimate (log intensity, higher = more binding, comparable within an allelic series).
As for AATAACGC, the binding signal is 8.74 upbm affinity estimate (log intensity, higher = more binding, comparable within an allelic series) with SHOX [1]; 10.2 upbm affinity estimate (log intensity, higher = more binding, comparable within an allelic series) in the test with HOXA4 [19]; 11.2 upbm affinity estimate (log intensity, higher = more binding, comparable within an allelic series) in the test with HOXA4 [21]; 10.4 upbm affinity estimate (log intensity, higher = more binding, comparable within an allelic series) with HOXA4 [22].
As to GCCGGGCA, the binding signal in the test with SHOX [1] was 7.25 upbm affinity estimate (log intensity, higher = more binding, comparable within an allelic series); with HOXB9 [40], 8.48 upbm affinity estimate (log intensity, higher = more binding, comparable within an allelic series); in the test with HOXB9 [41], 8.45 upbm affinity estimate (log intensity, higher = more binding, comparable within an allelic series); with SHOX [6], 7.18 upbm affinity estimate (log intensity, higher = more binding, comparable within an allelic series); in the test with HOXB9 [42] it was 8.59 upbm affinity estimate (log intensity, higher = more binding, comparable within an allelic series); in the test with NKX3-2 [16] it was 10.6 upbm affinity estimate (log intensity, higher = more binding, comparable within an allelic series). The binding signal in the test with NKX3-2 [18] is 10.6 upbm affinity estimate (log intensity, higher = more binding, comparable within an allelic series).
